Sampled rows, rich in hits. Any-hit rate of the full collection: about 3.8%.
KLK7 zymogen act – proKLK7 zymogen activators, primary screen, biochemical, fluorescence intensity. actives 0.9% (n = 370,000). activation, % at 7 µM. AID 652039, 2013. purified proKLK7, EDANS-DABCYL substrate fluorescence; 100% is mature enzyme control, 0% vehicle;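 active means activation above the mean of all tested compounds plus 3 SD, computed per campaign excluding outliers beyond control limits, cut at about 13% in these data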
Target sequence (P49862 whole entry, looked up): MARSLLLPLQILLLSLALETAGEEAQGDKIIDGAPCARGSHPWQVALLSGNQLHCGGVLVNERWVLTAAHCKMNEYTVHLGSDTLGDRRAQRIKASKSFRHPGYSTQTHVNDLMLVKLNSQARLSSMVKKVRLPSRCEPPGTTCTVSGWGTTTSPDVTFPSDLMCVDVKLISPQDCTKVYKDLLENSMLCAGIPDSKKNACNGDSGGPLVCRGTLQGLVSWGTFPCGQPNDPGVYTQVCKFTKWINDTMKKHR
ADAM10 inh – human ADAM10 inhibitors, primary screen, biochemical, QFRET, HTS; recombinant ADAM10, EDANS/DABCYL FRET peptide cleavage, 3 h; inhibition, % at 7 µM; actives 0.62% (n = 370,000);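 active means inhibition above a per-campaign cutoff equal to the mean of compounds falling between control-based bounds plus 3 SD, cut at about 20% in these data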;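 further: 0% = DMSO wells while the 100% control is not disclosed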
FGF22 binding – binders of human FGF22 protein, primary screen, FGF22 synaptogenesis inhibitor project, biophysical, thermal shift, single point; recombinant FGF22 thermal shift, SYPRO orange fluorescence; percent of sucrose octasulfate shift, DMSO zero; activity (Tm shift, normalised), % at 9.99 µM; actives 1.5% (n = 340,000); Fibroblast growth factor 22 (Homo sapiens), Q9HCT0; AID 651658, 2012;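 active means mean Tm shift, scaled 0 neutral to 100 positive control, at about 1.3% or above, every replicate too, limit read from the data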
Target sequence (Q9HCT0 whole entry, looked up): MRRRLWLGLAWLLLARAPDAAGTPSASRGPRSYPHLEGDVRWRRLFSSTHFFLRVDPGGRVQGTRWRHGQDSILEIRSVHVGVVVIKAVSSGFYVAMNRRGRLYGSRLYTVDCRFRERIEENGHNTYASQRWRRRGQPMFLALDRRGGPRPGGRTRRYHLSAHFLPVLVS
Ecoli rRNA inh – reduced GFP signal of wild-type E. coli, primary screen, bacterial rRNA inhibitor project, GFP/RFP fluorescence, OD600, single point; E. coli WT GFP vs humanized-ribosome RFP mutants, 24 h; hits give low values; DMSO median 0, no signal -100; GFP signal change (wild-type ribosome), % (test concentration not listed); actives 1.6% (n = 350,000);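 active means significant combined selectivity score with lowered wild-type GFP, culture density cut under 30%, mutant RFP and density less affected; inactive means any of these conditions unmet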
ADAM17 inh – ADAM17 inhibitors, primary screen, biochemical, QFRET. recombinant ADAM17, EDANS/DABCYL FRET peptide cleavage. inhibition, % at 6.95 µM. actives 0.83% (n = 370,000). AID 720648, 2013;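 active means inhibition above the mean of compounds lying between control limits plus 3 SD, set per campaign, cut at about 8.5% in these data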;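 further: 0% = DMSO-only wells as the low control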
ADAM10 ctr – ADAM10 inhibitors, counter-screen for ADAM17 exosite inhibitor project, biochemical, FRET, human ADAM10. inhibition, % at 6.95 µM. shares compounds with ADAM17 inh. recombinant ADAM10, EDANS/DABCYL FRET peptide cleavage, 3 h. actives 47% (n = 2,900);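 active means mean inhibition over the triplicate runs exceeds the activity threshold set in the earlier primary screen, cut at about 20% in these data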;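 further: 0% = DMSO wells and 100% = marimastat wells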
ADAM17 confirm – ADAM17 inhibitors, hit retest, confirmation, biochemical, QFRET peptide cleavage; shares compounds with ADAM17 inh; recombinant ADAM17, EDANS/DABCYL QFRET peptide cleavage; inhibition, % at 6.95 µM; actives 65% (n = 2,900); AID 743257, 2014;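 active means mean inhibition across replicates above the hit cutoff set in the primary screen, cut at about 8.5% in these data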;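 further: 0% = DMSO wells and 100% = marimastat wells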
* hit, by the source's call; . = not tested or not shown.

SMILES | KLK7 zymogen act | ADAM10 inh | FGF22 binding | Ecoli rRNA inh | ADAM17 inh | ADAM10 ctr | ADAM17 confirm
Cc1ccc(S(=O)(=O)Nc2cc(=O)[nH]c(SCc3ccc(Cl)cc3)n2)cc1 | 0 | 16 | 0 | . | 12* | 20* | 17*
CC(=O)c1cccc(Nc2nc(-c3ccccc3)nc3ccccc23)c1 | 0 | -3 | 0 | 17 | -6 | . | .
C[C@@H]1CC=CC[C@@H](c2ccc3c(c2)OCO3)NC(=O)[C@H](C)N(C)C(=O)c2ccccc2O1 (mixture of isomers) | . | . | . | -2 | . | . | .
CC1CC(C)CN(C(=O)Cc2c(C(=O)O)[nH]c3ccc(Cl)cc23)C1 (centres undefined) | 0 | -1 | 0 | -17 | -4 | . | .
CC(C)C[C@@H]1COCc2cn(nn2)CC[C@H](Cc2ccc(-c3ccccc3)cc2)C(=O)N1 | . | . | . | -4 | . | . | .
O=C(Nc1cccc([N+](=O)[O-])c1)Nc1ccc2c(c1)OCCO2 | 0 | 12 | 1 | 10 | 8.9* | 12 | 8
COc1ccc2c3c(n(C)c2c1)[C@H](CO)N(C(=O)C1CCCCC1)CC31CN(C(=O)Nc2cccc(F)c2)C1 | . | . | 0 | -4 | . | . | .
O=S(=O)(c1cccs1)N1CCC(CO)(Cc2ccc(Cl)cc2)CC1 | 0 | 17 | 0 | -57 | 12* | 1 | 8
Nc1ccc(N=Nc2ccccc2)c2cccnc12 | 0 | 16 | 0 | -50 | 9.5* | 25* | 14*
CCCNc1nc2c(c(=O)[nH]c(=O)n2C)n1CCC(C)C | 0 | 4 | . | . | 8.8* | 25* | 13*
CO[C@@H]1CN(C)C(=O)c2cc(NC(=O)C3CC3)ccc2OC[C@H](C)N(C(=O)CN2CCOCC2)C[C@H]1C | . | . | 0 | 2 | . | . | .
CS(=O)(=O)c1ccc(C(=O)Nc2cccc(-c3nc4ccccc4[nH]3)c2)cc1 | 0 | 6 | 0 | 10 | 9.2* | -13 | -2
CC(Cl)C(=O)NN=C(c1ccccc1)c1ccccc1 (centres undefined) | 0 | 7 | 0 | 1 | 3 | . | .
O=C(C[C@@H]1CC[C@@H]2[C@H](COC[C@@H](O)CN2C(=O)Nc2ccc(C(F)(F)F)cc2)O1)NCCc1ccncc1 | . | . | 0 | -58 | . | . | .
CCC(=O)N1C[C@H](C)[C@@H](OC)CN(C)C(=O)c2ccc(NC(=O)Nc3ccccc3)cc2OC[C@H]1C | . | . | 0 | -6 | . | . | .
C[C@H](CO)N1C[C@H](C)[C@H](CN(C)C(=O)Nc2ccc(F)cc2)Oc2ncc(-c3ccc(C#N)cc3)cc2C1=O | . | . | 0 | -11 | . | . | .
C[C@@H]1CN([C@@H](C)CO)C(=O)c2cc(NC(=O)CCC(F)(F)F)ccc2O[C@@H](C)CCCCO[C@@H]1CN(C)Cc1ccccc1 | . | . | . | -2 | . | . | .
C=CC[C@@H](CC(=O)N[C@H](CO)Cc1ccccc1)C(=O)N[C@H](COC(=O)[C@@H](CC=C)Cc1ccc(F)cc1)Cc1c[nH]c2ccccc12 | 0 | 24* | 0 | 0 | 11* | 44* | 22*
CCN(C(=O)c1ccc(C(C)(C)C)cc1)c1nnc(Cn2nnc3ccccc32)s1 | 0 | 12 | . | . | 9.3* | 18 | 9.5*
COc1ccc(C2/C=C\CN(C(=O)c3ccccc3)[C@H](Cc3ccccc3)C(=O)N2Cc2ccc(F)cc2)cc1 (some centres undefined) | 0 | 13 | 44* | 2 | 11* | 21* | 11*
CCc1ccc(NC2=CC(=O)CC(c3ccco3)C2)cc1 (centres undefined) | -2 | 15 | . | . | 9.6* | -6 | 2
CN(C)CC#Cc1ccc([C@H]2[C@@H](CO)N3CCCCN(C(=O)C4CCCC4)C[C@@H]23)cc1 | . | . | 0 | . | . | . | .
CC1(C(=O)NS(=O)(=O)c2ccc3c(c2)CCO3)CCN1C(=O)Cc1ccc(-c2ccccc2)cc1 (centres undefined) | 0 | -7 | 0 | -6 | -3 | . | .
C[C@@H]1CCCCO[C@@H](CN(C)C(=O)Nc2cccc3ccccc23)[C@@H](C)CN([C@H](C)CO)C(=O)c2cc(NC(=O)Nc3cccc4ccccc34)ccc2O1 | . | . | 0 | 4 | . | . | .
CO[C@@H]1CN(C)C(=O)c2cc(NC(=O)c3cnccn3)ccc2OC[C@@H](C)N(CCc2ccccc2)C[C@H]1C | . | . | -1 | -3 | . | . | .
SMILES | KLK7 zymogen act | ADAM10 inh | FGF22 binding | Ecoli rRNA inh | ADAM17 inh | ADAM10 ctr | ADAM17 confirm
O=C(Cc1cccnc1)N[C@@H]1CC[C@H](CCn2cc(-c3ccccc3F)nn2)O[C@H]1CO | . | . | 1 | 1 | . | . | .
N#CCC(CNc1ncc(C(F)(F)F)cc1Cl)OC(=O)c1ccc(Cl)cc1 (centres undefined) | 1 | 16 | . | . | 8.7* | 35* | 16*
COC(=O)[C@]12C[C@H](CC(=O)N3CCCCC3)C(=O)N(Cc3ccc(Cl)cc3Cl)C1=C[C@H](COCc1ccccc1)O[C@@H]2C | 0 | 4 | . | . | -4 | . | .
CC(=O)N1CC(=O)N2[C@H](CO)[C@@H](c3ccc(-c4ccccc4)cc3)[C@@H]2C1 | . | . | . | 4 | . | . | .
CC(=O)N1CC2(C1)[C@H](c1ccccc1)[C@H](CO)N2C(=O)c1ccncc1 | . | . | . | 3 | . | . | .
C[C@@H]1CN([C@H](C)CO)S(=O)(=O)c2ccc(C#Cc3ccccn3)cc2O[C@@H]1CN(C)C(=O)C1CC1 | . | . | -1 | -4 | . | . | .
CCc1noc(C)c1C(=O)OC(C)C(=O)Nc1ccc2c(c1)OCO2 (centres undefined) | -1 | -12 | 0 | 1 | 8.8* | 15 | 13*
CN(Cc1ccccc1)S(=O)(=O)c1ccc(NC(=O)C2CCCO2)cc1 (centres undefined) | 0 | 0 | 0 | -7 | 8.9* | -5 | -1
Cc1ccc(NC(=O)c2cc([N+](=O)[O-])ccc2NCc2cccnc2)cc1 | 0 | 12 | . | . | 9.2* | 15 | 9
CC1CCN(C2(O)C(=O)Nc3ccc([N+](=O)[O-])cc32)CC1 (centres undefined) | 0 | 17 | . | . | 11* | 12 | 8
Cc1cc(Cl)ccc1OCCCC(=O)N1CCN(S(=O)(=O)c2ccccc2)CC1 | 1 | 13 | 0 | -3 | 9.9* | 30* | 16*
O=C(N/N=C/c1c[nH]c2ccccc12)c1ccc(Cl)cc1 | 0 | -4 | 0 | -11 | 0 | . | .
CCCCOC(=O)c1ccc(NC(=O)Nc2ccc(OC)c(OC)c2)cc1 | 0 | 18 | . | . | 12* | 27* | 13*
Cc1[nH]c2ccccc2c1/C=N/Nc1ccc([N+](=O)[O-])cc1 | -1 | 20 | 0 | 2 | 10* | 10 | 6

Source: PubChem (several laboratories)
